Reference: PubChem BioAssay (EPA / NIEHS)
Results filed as inconclusive are left out. Activity calls are given as the source filed them. How the source made its calls, unless noted: active means hit-call score of the fitted dose curve at least 0.9, where 1 is the maximum; inconclusive means response in the unintended direction; inactive means score below 0.9.

Assays:
[1] = ATG_TAL_CIS: Attagene CIS-FACTORIAL HepG2 Assay for human TAL Basal Promoter (AID 2282966; active means hit-call score of the fitted dose curve at least 0.9, where 1 is the maximum; inactive means score below 0.9;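 further: background control endpoint measuring basal TAL promoter reporter mRNA not a specific factor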); settings: HepG2 Attagene cis-factorial TAL promoter reporter; actives raise or lower the signal
Procedure, shortened: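 Steps: transfect HepG2 with multiple reporter transcription units; dose 24 h; isolate RNA, reverse-transcribe, PCR-amplify, label with 6-FAM, digest with HpaI; resolve by capillary electrophoresis. Bidirectional fitting against DMSO baseline.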

[2] = ATG_TGFb_CIS: Attagene CIS-FACTORIAL HepG2 Assay for human Transforming Growth Factor (TGF) (AID 2282967; active means hit-call score of the fitted dose curve at least 0.9, where 1 is the maximum; inactive means score below 0.9); settings: HepG2 Attagene CIS TGFb reporter, mRNA transcription; actives raise or lower the signal
Procedure, shortened: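 Liver HepG2 line, cis-factorial reporter panel, 24 h dosing. Quantitation: RT-PCR products labeled with 6-FAM, cut with HpaI, resolved by capillary electrophoresis; DMSO-referenced bidirectional analysis.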

[3] = molecular target: Nuclear receptor subfamily 1 group I member 3 (Homo sapiens) (UniProt Q14994); experiment: ATG_CAR_TRANS: Attagene TRANS-FACTORIAL HepG2 Assay for human Constitutive Androstane Receptor (CAR) (AID 2282969); settings: HepG2 Attagene TRANS-FACTORIAL CAR reporter;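 further: activators raise reporter mRNA above DMSO so AC50 marks induction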
Procedure, shortened: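 HepG2 cells transiently transfected with GAL4-UAS reporter units; TRANS format reads activity of exogenous chimeric NR-Gal4 protein. After 24 h dosing, reporter mRNA quantified by RT-PCR, 6-FAM labelling and capillary electrophoresis; gain of signal fitted against DMSO.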

[4] = molecular target: Estrogen receptor (Homo sapiens) (UniProt P03372); experiment: ATG_ERa_TRANS: Attagene TRANS-FACTORIAL HepG2 Assay for human Estrogen Receptor alpha (ERa) (AID 2282970); settings: HepG2 Attagene TRANS ERa GAL4 reporter, mRNA
Procedure, shortened: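 Multiplexed cell-based reporter format in HepG2: chimeric ERa-Gal4 protein drives GAL4-UAS reporter transcription. Fluorescent reporter mRNA quantified by capillary electrophoresis 24 hours after dosing; endpoint fitted as signal gain against DMSO.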

[5] = molecular target: Steroid hormone receptor ERR1 (Homo sapiens) (UniProt P11474); experiment: ATG_ERRa_TRANS: Attagene TRANS-FACTORIAL HepG2 Assay for human Estrogen-Related Receptor alpha (ERRa) (AID 2282971); settings: HepG2 Attagene TRANS reporter, ERRa transactivation
Procedure, shortened: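 Signal gain relative to DMSO for an ERRa-Gal4 chimeric receptor, read as reporter mRNA by RT-PCR/capillary electrophoresis. Human HepG2 liver cells, transient multiplex reporter transfection, 24 h chemical exposure.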

[6] = molecular target: X-box-binding protein 1 (Homo sapiens) (UniProt P17861); experiment: ATG_Xbp1_CIS: Attagene CIS-FACTORIAL HepG2 Assay for human X-box Binding Protein 1 (XBP1) (AID 2282972; active means hit-call score of the fitted dose curve at least 0.9, where 1 is the maximum; inactive means score below 0.9); settings: HepG2 XBP1 cis-element reporter, Attagene multiplex; actives raise or lower the signal
Procedure, shortened: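 HepG2, transient MRTU transfection (cis-promoter driven), 24 h compound exposure. Total RNA → oligo(dT) RT → PCR → 6-FAM labeling → HpaI cut → CE. Bidirectional fit vs DMSO.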

[7] = ATG_M_19_TRANS: Attagene TRANS-FACTORIAL HepG2 Assay for M19 Transcription Factor (Internal Marker) (AID 2282974); settings: HepG2 Attagene TRANS-FACTORIAL M19 internal marker reporter
Procedure, shortened: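 HepG2 cells transiently transfected with multiple GAL4-UAS reporter transcription units were exposed to chemicals for 24 h. Reporter mRNA was read by RT-PCR, 6-FAM primer extension, HpaI digestion and capillary electrophoresis; gain of signal fitted relative to DMSO.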

[8] = ATG_GAL4_TRANS: Attagene TRANS-FACTORIAL HepG2 Assay for GAL4 (Internal Marker) (AID 2282976); settings: HepG2 Attagene TRANS GAL4 internal marker reporter
Procedure, shortened: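 Liver HepG2 line bearing multiplexed GAL4-UAS reporter constructs; 24 h chemical treatment. Transcripts were quantified as fluorescent fragments on capillary electrophoresis after RT-PCR and HpaI cut, with activity fitted upward from DMSO.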

[9] = molecular target: Estrogen-related receptor gamma (Homo sapiens) (UniProt P62508); experiment: ATG_ERRg_TRANS: Attagene TRANS-FACTORIAL HepG2 Assay for human Estrogen-Related Receptor gamma (ERRg) (AID 2282977); settings: HepG2 Attagene TRANS reporter, ERRg transactivation;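 further: hits increase reporter signal over DMSO so potencies reflect activators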
Procedure, shortened: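 HepG2 cells transiently transfected with multiplexed GAL4-UAS reporter units and chimeric NR-Gal4 constructs were exposed to test chemicals for 24 h. Reporter mRNA was measured by RT-PCR, 6-FAM primer extension, HpaI digestion and capillary electrophoresis; gain-of-signal versus DMSO.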

[10] = molecular target: Glucocorticoid receptor (Homo sapiens) (UniProt P04150); experiment: ATG_GR_TRANS: Attagene TRANS-FACTORIAL HepG2 Assay for human Glucocorticoid Receptor (GR) (AID 2282978); settings: HepG2 Attagene TRANS GR reporter, mRNA transcription;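 further: activators score as hits since higher reporter transcript over DMSO is fitted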
Procedure, shortened: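 HepG2 cells transiently transfected with multiplexed reporter units in which chimeric NR-GAL4 proteins drive GAL4-UAS reporters; 24 h compound exposure. Reporter mRNA measured by RT-PCR, 6-FAM labelling, HpaI digestion and capillary electrophoresis; gain-of-signal fitted versus DMSO.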

[11] = molecular target: Oxysterols receptor LXR-alpha (Homo sapiens) (UniProt Q13133); experiment: ATG_LXRa_TRANS: Attagene TRANS-FACTORIAL HepG2 Assay for human Liver X Receptor alpha (LXRa) (AID 2282980); settings: HepG2 Attagene TRANS reporter, LXRa transactivation
Procedure, shortened: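 In this multiplexed TRANS system, compounds act on HepG2 cells carrying GAL4-UAS reporter units and a receptor-GAL4 fusion for 24 h. Induced reporter RNA is amplified, fluorescently labelled and sized by capillary electrophoresis, with DMSO as baseline.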

[12] = molecular target: Oxysterols receptor LXR-beta (Homo sapiens) (UniProt P55055); experiment: ATG_LXRb_TRANS: Attagene TRANS-FACTORIAL HepG2 Assay for human Liver X Receptor beta (LXRb) (AID 2282981); settings: HepG2 Attagene TRANS GAL4-LXRb reporter, mRNA
Procedure, shortened: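 Gain-of-signal mRNA reporter endpoint, DMSO as negative control. Transiently transfected HepG2 cells carrying the NR-Gal4 chimera and GAL4-UAS reporter units were treated 24 h; transcripts quantified by RT-PCR and capillary electrophoresis fluorescence.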

[13] = molecular target: Nuclear receptor subfamily 4 group A member 2 (Homo sapiens) (UniProt P43354); experiment: ATG_NURR1_TRANS: Attagene TRANS-FACTORIAL HepG2 Assay for human Nuclear Receptor Related Protein 1 (NURR1) (AID 2282985); settings: HepG2 Attagene TRANS reporter, mRNA readout
Procedure, shortened: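 HepG2 / transient MRTU transfection / 24 h compound exposure / RT-PCR + CE fluorescence of reporter mRNA / gain-of-signal vs DMSO.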

[14] = molecular target: Transcriptional activator Myb (Homo sapiens) (UniProt P10242); experiment: ATG_Myb_CIS: Attagene CIS-FACTORIAL HepG2 Assay for human Myeloblastosis (Myb) Proto-Oncogene Transcription Factor (AID 2282986; active means hit-call score of the fitted dose curve at least 0.9, where 1 is the maximum; inactive means score below 0.9); settings: HepG2 Attagene CIS-FACTORIAL Myb reporter transcription; actives raise or lower the signal
Procedure, shortened: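 HepG2 cells were transiently transfected with cis-regulated multiple reporter transcription units reflecting endogenous Myb activity, then exposed to compound for 24 hours. Reporter mRNA was measured by RT-PCR with capillary electrophoresis; bidirectional fitting versus DMSO baseline.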

[15] = molecular target: Nuclear respiratory factor 1 (Homo sapiens) (UniProt Q16656); experiment: ATG_NRF1_CIS: Attagene CIS-FACTORIAL HepG2 Assay for human Nuclear Respiratory Factor 1 (NRF1) Orphan Gene (AID 2282987; active means hit-call score of the fitted dose curve at least 0.9, where 1 is the maximum; inactive means score below 0.9); settings: HepG2 NRF1 cis-element reporter, Attagene multiplex; actives raise or lower the signal
Procedure, shortened: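 HepG2 cells transiently transfected with multiple reporter transcription units under cis-regulatory promoter control, so endogenous transcription-factor activity is read. After 24 h compound exposure, reporter mRNA quantified by RT-PCR, fluorescent labelling, HpaI digestion and capillary electrophoresis; bidirectional fitting versus DMSO.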

[16] = ATG_VDRE_CIS: Attagene CIS-FACTORIAL HepG2 Assay for human Vitamin D Receptor Element (VDRE) (AID 2282968; active means hit-call score of the fitted dose curve at least 0.9, where 1 is the maximum; inactive means score below 0.9); settings: HepG2 VDRE cis-reporter transcription, actives raise or lower the signal
Procedure, shortened: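 Cell-based multiplexed reporter format in human liver HepG2 cells, 24 h post-dose. Fluorescence from capillary electrophoresis of reporter cDNA gives the signal, with DMSO as negative control and baseline.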

[17] = molecular target: Bile acid receptor (Homo sapiens) (UniProt Q96RI1); experiment: ATG_FXR_TRANS: Attagene TRANS-FACTORIAL HepG2 Assay for Farnesoid X Receptor (FXR) (AID 2282979); settings: HepG2 Attagene TRANS FXR-GAL4 reporter transcription;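 further: hits raise reporter mRNA above DMSO so AC50 marks FXR activation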
Procedure, shortened: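 After 24 h chemical treatment of transfected HepG2 cells, GAL4-UAS reporter transcripts driven by an exogenous FXR-GAL4 fusion were measured by RT-PCR and capillary electrophoresis. Increases over DMSO were fitted.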

[18] = molecular target: Hepatocyte nuclear factor 4-alpha (Homo sapiens) (UniProt P41235); experiment: ATG_HNF4a_TRANS: Attagene TRANS-FACTORIAL HepG2 Assay for human Hepatocyte Nuclear Factor 4 alpha (HNF4a) (AID 2282982); settings: HepG2 HNF4a transactivation reporter, mRNA readout
Procedure, shortened: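 Gain-of-signal mRNA induction, relative to DMSO vehicle, was read after 24 h compound treatment of HepG2 cells bearing transfected GAL4-UAS reporters. Detection used RT-PCR, 6-FAM primer extension and capillary electrophoresis.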

[19] = ATG_M_06_TRANS: Attagene TRANS-FACTORIAL HepG2 Assay for M06 Transcription Factor (Internal Marker) (AID 2282983); settings: HepG2 Attagene TRANS M06 internal marker reporter
Procedure, shortened: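 Internal-marker background readout from a multiplexed TRANS reporter system in HepG2; 24 h dosing; mRNA induction quantified by RT-PCR plus capillary electrophoresis fluorescence; DMSO as negative control and baseline.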

[20] = ATG_M_32_TRANS: Attagene TRANS-FACTORIAL HepG2 Assay for M32 Transcription Factor (Internal Marker) (AID 2282984); settings: HepG2 Attagene TRANS M32 internal marker reporter;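 further: transcript level of a background control reporter unit measured by RT-PCR and capillary electrophoresis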
Procedure, shortened: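 Capillary electrophoresis of 6-FAM-labelled reporter fragments gives the signal; data fitted for gain over DMSO negative control. Source: HepG2 cells bearing transient multiple reporter transcription units, 24 h exposure.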

Measured: outcome

Sequence of Nuclear receptor subfamily 1 group I member 3 (Homo sapiens) (Q14994 whole entry, looked up, the tested form may be a part): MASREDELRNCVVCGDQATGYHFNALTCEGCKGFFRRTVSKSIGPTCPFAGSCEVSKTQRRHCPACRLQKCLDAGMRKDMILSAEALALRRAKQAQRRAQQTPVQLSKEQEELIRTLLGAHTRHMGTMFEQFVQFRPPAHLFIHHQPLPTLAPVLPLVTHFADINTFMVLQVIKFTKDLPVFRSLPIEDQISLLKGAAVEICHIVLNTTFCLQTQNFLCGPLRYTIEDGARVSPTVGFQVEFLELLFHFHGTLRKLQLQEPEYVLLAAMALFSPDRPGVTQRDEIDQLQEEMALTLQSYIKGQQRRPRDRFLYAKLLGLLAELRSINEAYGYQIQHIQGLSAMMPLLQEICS
Sequence of Bile acid receptor (Homo sapiens) (Q96RI1 whole entry, looked up, the tested form may be a part): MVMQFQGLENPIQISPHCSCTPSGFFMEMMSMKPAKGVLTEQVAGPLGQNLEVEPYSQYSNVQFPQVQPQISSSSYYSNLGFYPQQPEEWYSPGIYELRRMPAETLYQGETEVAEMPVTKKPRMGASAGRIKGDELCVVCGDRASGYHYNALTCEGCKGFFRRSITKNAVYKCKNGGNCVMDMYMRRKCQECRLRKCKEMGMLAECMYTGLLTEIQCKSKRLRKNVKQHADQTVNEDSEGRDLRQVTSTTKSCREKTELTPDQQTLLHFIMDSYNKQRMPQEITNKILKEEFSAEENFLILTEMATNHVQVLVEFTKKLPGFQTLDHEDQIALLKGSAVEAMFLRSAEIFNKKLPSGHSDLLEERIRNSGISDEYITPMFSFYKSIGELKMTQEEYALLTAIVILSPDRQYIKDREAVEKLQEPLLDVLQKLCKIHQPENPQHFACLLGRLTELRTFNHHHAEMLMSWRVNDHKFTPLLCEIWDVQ
Sequence of Transcriptional activator Myb (Homo sapiens) (P10242 whole entry, looked up): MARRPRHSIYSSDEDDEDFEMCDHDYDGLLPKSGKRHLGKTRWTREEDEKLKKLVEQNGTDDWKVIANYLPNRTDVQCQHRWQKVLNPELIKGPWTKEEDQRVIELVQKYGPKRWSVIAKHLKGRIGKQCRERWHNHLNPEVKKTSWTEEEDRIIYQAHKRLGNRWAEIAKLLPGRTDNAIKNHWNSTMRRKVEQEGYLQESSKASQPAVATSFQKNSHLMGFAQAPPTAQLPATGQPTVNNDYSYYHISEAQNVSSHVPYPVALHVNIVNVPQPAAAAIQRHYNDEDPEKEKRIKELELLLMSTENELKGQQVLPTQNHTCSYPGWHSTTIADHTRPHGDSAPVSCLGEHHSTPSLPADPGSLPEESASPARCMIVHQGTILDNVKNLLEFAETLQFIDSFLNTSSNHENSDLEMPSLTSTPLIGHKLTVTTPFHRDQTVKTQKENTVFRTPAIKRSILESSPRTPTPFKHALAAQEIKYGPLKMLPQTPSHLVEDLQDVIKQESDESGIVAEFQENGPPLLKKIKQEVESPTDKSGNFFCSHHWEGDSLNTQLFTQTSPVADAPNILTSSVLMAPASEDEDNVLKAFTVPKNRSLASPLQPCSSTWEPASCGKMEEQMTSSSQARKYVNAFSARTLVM
Sequence of Nuclear respiratory factor 1 (Homo sapiens) (Q16656 whole entry, looked up): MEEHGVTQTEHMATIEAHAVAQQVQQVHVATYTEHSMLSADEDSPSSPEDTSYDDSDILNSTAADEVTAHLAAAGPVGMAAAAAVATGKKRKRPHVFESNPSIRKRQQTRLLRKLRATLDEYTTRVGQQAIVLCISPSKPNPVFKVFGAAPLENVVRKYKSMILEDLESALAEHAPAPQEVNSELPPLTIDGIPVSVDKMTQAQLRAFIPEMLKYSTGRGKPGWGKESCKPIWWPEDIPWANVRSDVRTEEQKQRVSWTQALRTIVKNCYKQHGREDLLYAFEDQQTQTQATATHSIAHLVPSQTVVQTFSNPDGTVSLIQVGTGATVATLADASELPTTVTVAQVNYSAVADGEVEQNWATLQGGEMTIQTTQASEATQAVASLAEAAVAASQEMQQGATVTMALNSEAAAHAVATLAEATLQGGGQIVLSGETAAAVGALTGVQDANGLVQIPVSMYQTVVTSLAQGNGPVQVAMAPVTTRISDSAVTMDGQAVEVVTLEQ
Sequence of Nuclear receptor subfamily 4 group A member 2 (Homo sapiens) (P43354 whole entry, looked up): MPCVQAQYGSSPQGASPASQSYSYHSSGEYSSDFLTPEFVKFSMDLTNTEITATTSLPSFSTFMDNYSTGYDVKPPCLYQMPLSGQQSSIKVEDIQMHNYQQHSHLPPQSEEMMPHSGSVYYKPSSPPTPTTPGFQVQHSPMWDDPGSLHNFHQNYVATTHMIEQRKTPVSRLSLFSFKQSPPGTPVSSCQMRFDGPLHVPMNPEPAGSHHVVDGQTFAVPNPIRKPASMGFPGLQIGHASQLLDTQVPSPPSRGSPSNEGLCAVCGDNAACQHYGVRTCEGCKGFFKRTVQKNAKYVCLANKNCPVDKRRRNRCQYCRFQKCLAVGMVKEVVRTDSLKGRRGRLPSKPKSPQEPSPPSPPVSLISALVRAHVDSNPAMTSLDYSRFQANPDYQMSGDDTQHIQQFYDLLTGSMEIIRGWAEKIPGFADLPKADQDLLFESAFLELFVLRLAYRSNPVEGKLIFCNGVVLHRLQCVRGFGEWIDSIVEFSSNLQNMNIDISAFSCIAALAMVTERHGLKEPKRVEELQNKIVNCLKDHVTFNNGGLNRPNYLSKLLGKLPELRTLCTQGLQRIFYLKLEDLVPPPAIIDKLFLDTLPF
Sequence of Oxysterols receptor LXR-beta (Homo sapiens) (P55055 whole entry, looked up, the tested form may be a part): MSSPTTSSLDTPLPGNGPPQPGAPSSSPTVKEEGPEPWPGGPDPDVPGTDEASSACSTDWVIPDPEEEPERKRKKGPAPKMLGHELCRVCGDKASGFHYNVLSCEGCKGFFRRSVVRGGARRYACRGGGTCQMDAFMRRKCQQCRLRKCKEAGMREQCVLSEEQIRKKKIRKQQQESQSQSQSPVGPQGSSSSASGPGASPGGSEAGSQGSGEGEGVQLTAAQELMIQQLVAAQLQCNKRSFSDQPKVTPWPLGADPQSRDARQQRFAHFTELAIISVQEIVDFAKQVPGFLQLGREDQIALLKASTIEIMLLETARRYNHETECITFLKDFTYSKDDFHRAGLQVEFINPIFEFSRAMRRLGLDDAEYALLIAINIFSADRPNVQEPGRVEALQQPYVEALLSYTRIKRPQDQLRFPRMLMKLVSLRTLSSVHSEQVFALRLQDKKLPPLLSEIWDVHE
Sequence of Oxysterols receptor LXR-alpha (Homo sapiens) (Q13133 whole entry, looked up, the tested form may be a part): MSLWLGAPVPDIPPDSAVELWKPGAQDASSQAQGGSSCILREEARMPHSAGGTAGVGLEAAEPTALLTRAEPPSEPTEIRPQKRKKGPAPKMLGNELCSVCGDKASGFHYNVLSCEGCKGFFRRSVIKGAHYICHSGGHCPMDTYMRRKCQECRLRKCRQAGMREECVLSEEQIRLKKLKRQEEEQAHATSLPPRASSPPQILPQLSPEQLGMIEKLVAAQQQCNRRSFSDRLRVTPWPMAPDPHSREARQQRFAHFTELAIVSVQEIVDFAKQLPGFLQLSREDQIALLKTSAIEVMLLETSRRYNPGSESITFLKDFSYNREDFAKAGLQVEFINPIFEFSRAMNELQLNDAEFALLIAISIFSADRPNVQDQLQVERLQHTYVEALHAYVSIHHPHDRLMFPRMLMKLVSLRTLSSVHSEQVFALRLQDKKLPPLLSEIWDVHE
Sequence of Estrogen receptor (Homo sapiens) (P03372 whole entry, looked up, the tested form may be a part): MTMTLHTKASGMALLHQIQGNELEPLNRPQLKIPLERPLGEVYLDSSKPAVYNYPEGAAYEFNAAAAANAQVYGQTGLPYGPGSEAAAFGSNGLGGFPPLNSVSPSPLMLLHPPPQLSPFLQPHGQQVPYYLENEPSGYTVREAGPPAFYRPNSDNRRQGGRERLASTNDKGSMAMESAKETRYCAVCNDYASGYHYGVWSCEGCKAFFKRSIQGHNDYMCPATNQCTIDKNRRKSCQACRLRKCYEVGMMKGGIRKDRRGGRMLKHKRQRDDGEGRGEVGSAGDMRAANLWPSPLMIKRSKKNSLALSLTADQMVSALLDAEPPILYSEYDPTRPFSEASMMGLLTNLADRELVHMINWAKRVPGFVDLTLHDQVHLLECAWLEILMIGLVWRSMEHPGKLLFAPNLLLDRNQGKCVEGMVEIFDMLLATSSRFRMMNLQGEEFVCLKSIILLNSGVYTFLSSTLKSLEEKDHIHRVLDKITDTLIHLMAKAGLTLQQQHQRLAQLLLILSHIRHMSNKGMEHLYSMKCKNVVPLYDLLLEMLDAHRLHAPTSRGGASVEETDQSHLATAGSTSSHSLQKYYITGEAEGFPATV
Sequence of Glucocorticoid receptor (Homo sapiens) (P04150 whole entry, looked up, the tested form may be a part): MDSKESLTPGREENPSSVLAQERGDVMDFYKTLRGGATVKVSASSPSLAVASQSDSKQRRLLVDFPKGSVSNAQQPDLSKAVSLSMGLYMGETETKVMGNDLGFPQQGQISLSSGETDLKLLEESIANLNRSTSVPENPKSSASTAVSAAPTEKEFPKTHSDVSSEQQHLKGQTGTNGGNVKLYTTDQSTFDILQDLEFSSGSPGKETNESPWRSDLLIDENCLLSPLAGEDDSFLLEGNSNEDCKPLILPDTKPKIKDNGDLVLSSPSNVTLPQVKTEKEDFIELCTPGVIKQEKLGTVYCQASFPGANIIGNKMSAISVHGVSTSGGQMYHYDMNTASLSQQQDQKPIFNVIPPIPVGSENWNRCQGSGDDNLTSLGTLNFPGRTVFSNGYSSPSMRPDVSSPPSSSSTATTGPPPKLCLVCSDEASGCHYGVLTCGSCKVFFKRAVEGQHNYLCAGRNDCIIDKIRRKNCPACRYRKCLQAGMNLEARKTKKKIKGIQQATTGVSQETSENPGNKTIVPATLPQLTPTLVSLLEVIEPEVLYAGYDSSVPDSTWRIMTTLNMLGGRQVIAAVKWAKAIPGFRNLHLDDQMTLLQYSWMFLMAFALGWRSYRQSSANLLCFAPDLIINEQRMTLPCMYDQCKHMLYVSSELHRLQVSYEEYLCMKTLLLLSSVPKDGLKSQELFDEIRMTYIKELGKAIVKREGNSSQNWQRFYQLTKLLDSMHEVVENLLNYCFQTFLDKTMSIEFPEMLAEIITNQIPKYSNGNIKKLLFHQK

COc1cc(NC(=O)CC(C)=O)c(OC)cc1Cl
not listed: [16] | [17] | [18] | [19] | [20]
inactive: all other assays above

Cc1ccc(C2OC[C@@H]3OC(c4ccc(C)cc4)O[C@H]([C@H](O)CO)[C@@H]3O2)cc1 (stereo partly drawn)
not listed: [3] | [4] | [5] | [7] | [9] | [10] | [14] | [15]
inactive: all other assays above

O=C1CCCCCCCCCCCCCCCO1
not listed: [7] | [8] | [9] | [16] | [18]
inactive: all other assays above

Cc1ccc(OC(=O)CC(C)C)cc1
not listed: [5] | [7] | [9] | [10] | [11] | [16]
inactive: all other assays above

CCCCCCCCCCCCCCCCCC#N
not listed: [5] | [6] | [7] | [9] | [12] | [13] | [16] | [17]
inactive: all other assays above
